# This is a sample that favours compounds with a hit; in the whole collection about 14% have one here.
# AID923: qHTS Assay for Allosteric/Competitive Inhibitors of Caspase-1: Spectroscopic Profiling in AFC Spectral Region | compound fluorescence, AFC spectral region (405/520 nm) | Potency, µM (doses to about 57.5 µM), for inactives: at the top dose fluorescence increase, usual class: activators | actives 1.1% (n = 75,000); note: potency is the fitted concentration of half-maximal effect; 0% is about no effect
#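 Titrations up to 57 uM read every 20 sec for 3 min (405/520 nm) with 50 nM caspase 1 and 5 uM Ac-WEHD-AFC, pH 7.5 HEPES buffer. Fluorescence-vs-time intercept gave baseline, scaled against on-plate AFC standard.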
# CRE-bla Fsk: modulators of forskolin-stimulated CRE signaling in CHO cells. CHO CRE-bla reporter (cAMP response element driving beta-lactamase), forskolin EC10, beta-lactamase ratio. Potency, µM (top dose mostly 38.2 µM), inactives show at the highest dose activity change, negative = inhibition, hits mostly activators. actives 2.5% (n = 71,000); active = well fitted activation curve with a large enough effect in the signal ratio, with a control signal flat, not every such curve was filed as active; inconclusive = small, poorly fitted or top-dose-only effect, or effect the other way, or a change in a side signal; the % refers to the signal ratio; note: potency is the fitted concentration of half-maximal effect; % of control where 0% means no effect
#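 Titrated compounds plus EC10 NKH 477 on CHO CRE-bla cells, 3 h, 37 °C. CCF4, 2 h RT. Ratio 460/530 nm → AC50.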
# 4MU fluor: compound fluoresces in the 4-MU spectral region; actives 11% (n = 59,000); max dye-equivalent concentration, M; compound autofluorescence, 340/450 nm, 4-MU equivalents; stronger effect = higher value; AID 589; in the data active = max dye-equivalent concentration above about 10 nM; inconclusive = mostly about 1.1 nM to 9.6 nM
#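 Compounds in 100 mM Tris, pH 8.0, sat 15 min at room temperature before fluorescence was read at 340 nm excitation/450 nm emission; a per-plate six-point 4-MU standard curve converted signals to dye-equivalent concentration at each compound concentration.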
# HADH2 inhib: inhibitors of human HADH2 dehydrogenase; recombinant HADH2, NADH fluorescence, beta-hydroxybutyryl-CoA; Potency, µM (series often up to 57.1 µM), for the others: at the top dose activity change, negative = inhibition, most hits filed as inhibitors; actives 3.4% (n = 73,000); AID 886; note: potency is the fitted concentration of half-maximal effect; % is set by controls: 0 for no effect and ±100 for the full control effect; nearly all actives have a fitted effect of over 60% in size
# Target sequence (Q99714 whole entry, looked up, one chain of several): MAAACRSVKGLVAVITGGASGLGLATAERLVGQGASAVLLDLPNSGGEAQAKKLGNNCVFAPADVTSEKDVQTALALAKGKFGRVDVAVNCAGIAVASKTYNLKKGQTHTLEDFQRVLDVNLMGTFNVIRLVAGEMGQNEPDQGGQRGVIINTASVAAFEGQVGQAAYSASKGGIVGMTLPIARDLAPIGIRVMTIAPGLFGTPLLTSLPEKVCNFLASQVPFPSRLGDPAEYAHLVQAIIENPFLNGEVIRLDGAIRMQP
#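 20 nM HADH2 + cpd, 15 min RT; add 1 mM NAD+/90 uM beta-hydroxybutyryl-CoA; kinetic fluorescence 360/450 nm, 4 min. Tris-HCl pH 9.0, 0.01% Tween-20.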
# HSD17B inhib: inhibitors of human HSD17B10 dehydrogenase | Q99714 | recombinant HSD17B10, NADH fluorescence kinetic | Potency, µM (top dose mostly 57.1 µM), without a hit: at the highest dose activity change, negative = inhibition, most hits filed as inhibitors | actives 7.6% (n = 75,000) | AID 893;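 note: the protocol describes HADH2 (HSD17B10) and not the HSD17B4 of the title; potency is the fitted concentration of half-maximal effect; % is set by controls: 0 for no effect and ±100 for the full control effect; nearly all actives have a fitted effect of over 70% in size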
#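 Enzyme plus compound, 15 min room temperature; substrate mix added (NAD+ 1 mM, beta-hydroxybutyryl-CoA 90 uM final); plates read kinetically for NADH fluorescence. HADH2 was His-tagged, E. coli-derived, 20 nM.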
# A350 fluor: A350 region autofluorescence; AID 590; Compound autofluorescence, 340/450 nm, Alexa 350 dye-equivalents; stronger effect = higher value; actives 11% (n = 59,000); max dye-equivalent concentration, M; in the data active = max dye-equivalent concentration above about 10 nM; inconclusive = mostly about 1.1 nM to 9.6 nM
# Active calls of the source: *; i = inactive; ? = inconclusive; . = not tested or not shown; [ ] = another dose, or the depositor's remark. Unless noted, calls come from the whole dose curve; as a rule, active = well fitted curve in the direction sought with a large enough effect; inconclusive = small, poorly fitted or top-dose-only effect, or another doubt; inactive = no such curve, though single readings can be large; an effect the other way counts as inactive or inconclusive.
SMILES,AID923,CRE-bla Fsk,4MU fluor,HADH2 inhib,HSD17B inhib,A350 fluor
COc1ccc(OC)c(C(=O)CSc2nnnn2C)c1,0%,6%,3.1e-08M*,-26%,-10%,2.8e-08M*
Cc1ccc2c(c1)cc(CN(Cc1ccco1)S(=O)(=O)c1ccccc1)c1nnnn12,2%,11%,i,17%,0%,i
CCc1ccccc1NC(=O)c1cc(C2CC2)on1,4%,-10%,.,-6%,-6%,.
CCOC(=O)c1oc2nc3c(cc2c1N)COC(C)(C)C3,3%,?,4.8e-07M*,-17%,32µM*,6.5e-07M*
CN1CCN(c2nc(-c3ccoc3)nc3ccccc23)CC1,5%,?,i,8%,1%,i
COc1ccc(CCNC(=O)CCN2C(=O)COc3ccccc32)cc1OC,1%,10%,3.7e-08M*,5%,3%,4.7e-08M*
c1ccc(C2C3=C(CCCC3)Nc3ncnn32)cc1 (stereo unspecified),1%,-2%,i,-12%,-15%,?
Cc1cc(Nc2ccccc2)nc(-c2ccccc2O)n1,2%,-3%,?,?,?,?
O=C(CCN1C(=O)CSC1=O)Nc1ccccc1,-1%,-5%,i,-8%,5%,i
CCc1nc(N)c(C#N)c(-c2cccn2C)c1C,-1%,13µM*,7.1e-08M*,0%,?,9.2e-08M*
O=c1oc2ccccc2n1CSC1=NCCS1,0%,?,i,-4%,10%,i
CC(C)CCn1nnnc1C(c1ccc(N(C)C)cc1)N1CCN(C(=O)c2ccco2)CC1 (stereo unspecified),-3%,-2%,1.4e-08M*,-3%,-14%,1.5e-08M*
COc1cc(-c2nnc(SCc3ccccc3Cl)o2)cc(OC)c1OC,-1%,4µM*,i,6%,-11%,?
COc1ccc(-c2noc(-c3ccccc3-c3ccccc3)n2)cc1OC,1%,7.9µM*,i,5%,?,i
CC1CCC(NC(=O)CN2C(=O)C3CCCN3c3ncc(Cl)cc32)CC1 (stereo unspecified),20%,?,1.1e-08M*,-1%,?,1.2e-08M*
CCOC(=O)c1[nH]c2ccc(OC)cc2c1N=CN(C)C,2%,15%,7e-08M*,-24%,?,7.3e-08M*
CC1=C(C(=O)N2CCOCC2)C(c2ccsc2)C2=C(CCCC2=O)N1 (stereo unspecified),9%,-3%,7.6e-07M*,?,25µM*,9.4e-07M*
Cc1cc(C)nc(N2CCCC(C(=O)Nc3cc(F)ccc3C)C2)n1 (stereo unspecified),-2%,?,i,18%,?,i
COc1ccc(C)cc1NC(=O)CSc1nnc(-c2ccc(Br)cc2)o1,0%,3%,i,27%,-5%,i
CCOC(=O)c1nc2sc3c(c2c(=O)[nH]1)CCCC3,10%,13%,.,32µM*,25µM*,.
COc1cc(-c2nnc(SCC(=O)c3ccc(C)cc3)o2)cc(OC)c1OC,2%,2.5µM*,i,-10%,-5%,i
COc1cccc(C(=O)CSc2nnc(-c3cc(OC)c(OC)c(OC)c3)o2)c1,2%,?,i,-3%,-14%,i
CCOc1ccc2nc(NC(=O)c3ccoc3C)sc2c1,0%,?,.,-13%[11.4 µM],20µM*,.
Cc1nc2ccccc2c2oc(C(=O)N3CCN(C(=O)c4ccco4)CC3)cc12,0%,13µM*,.,9%,-6%,.
Cc1cc(Nc2cccc(F)c2)nc(-c2ccccc2O)n1,11%,?,2.7e-08M*,?,32µM*,3.7e-08M*
